ALDH1A1 inh – blocks purified human ALDH1A1 activity; Purified ALDH1A1, NADH fluorescence, propionaldehyde substrate; Potency, µM (doses to about 75.3 µM), for inactives: at the highest dose activity, negative = inhibition, actives largely listed as inhibitors; hit rate 7.3% among 220,000; AID 1030; P00352; active means well fitted inhibition curve with a large enough effect, not every such curve was filed as active; inconclusive means small, poorly fitted or top-dose-only effect, or another doubt; inactive means no such curve, though single readings can be large or run the other way;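 further: potency means the concentration at half of the fitted maximal effect; plate controls were no enzyme wells and a reference inhibitor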
HPGD block – HPGD (human) dehydrogenase inhibition | P15428 | purified HPGD, NADH fluorescence kinetic, PGE2 substrate | Potency, µM, without a hit: top-dose activity change, negative = inhibition, usual class: inhibitors | hit rate 4.3% among 150,000 | AID 894; active means well fitted inhibition curve with a large enough effect, not every such curve was filed as active; inconclusive means small, poorly fitted or top-dose-only effect, or another doubt; inactive means no such curve, though single readings can be large or run the other way; further: potency means the concentration at half of the fitted maximal effect
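NADH formation kinetics: reaction with 30 uM PGE2 and 1 mM NAD+ (final), 20 nM enzyme, Tris-HCl pH 8 with Tween 20, after 15 min compound preincubation at room temperature. Fluorescence change, last versus first of five reads.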
NPSR antag – neuropeptide S receptor (human) antagonism, cAMP. Q6W5P4. CHO-NPSR cells, cAMP TR-FRET, antagonist mode. Potency, µM (series often up to 38.3 µM), inactives show at the highest dose activity change, negative = inhibition, most hits filed as inhibitors. hit rate 1% among 220,000; further: potency means the concentration at half of the fitted maximal effect; nearly all actives have a fitted effect of over 50% in size
Target sequence (Q6W5P4 whole entry, looked up): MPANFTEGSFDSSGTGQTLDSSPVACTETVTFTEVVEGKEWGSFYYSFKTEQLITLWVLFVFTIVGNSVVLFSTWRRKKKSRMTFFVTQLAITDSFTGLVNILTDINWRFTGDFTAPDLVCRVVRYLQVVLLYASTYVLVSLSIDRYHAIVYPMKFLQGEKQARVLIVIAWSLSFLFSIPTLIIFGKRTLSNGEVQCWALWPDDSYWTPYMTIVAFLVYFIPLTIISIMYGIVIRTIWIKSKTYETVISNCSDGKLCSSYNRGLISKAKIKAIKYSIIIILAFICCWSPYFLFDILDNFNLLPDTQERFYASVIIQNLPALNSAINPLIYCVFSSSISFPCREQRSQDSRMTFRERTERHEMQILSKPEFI
IMPase cell inh – membrane-permeable compound that blocks inositol monophosphatase; CHO-M1 cells, IP1 accumulation, HTRF TR-FRET ratio; inhibition (IP1 accumulation), % at 46.1 µM; 120,000 tested, under 10 active; active means well fitted curve in the direction sought with a large enough effect in the signal ratio, not every such curve was filed as active; inconclusive means small, poorly fitted or top-dose-only effect, or a change in a side signal; inactive means no such curve, though single readings can be large or run the other way; the % refers to the signal ratio;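 further: cells stimulated with carbachol in lithium chloride buffer; plate controls were DMSO basal wells for no effect and reference inhibitor wells for full effect; higher means more IMPase inhibition seen as more IP1 and lower FRET ratio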
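Elevated IP1 in lysates lowers TR-FRET signal (665/620 ratio and 620 channel reported). Cells were CHO-M1, given carbachol (50 uM as added) plus 50mM LiCl, pH 7.4, 30 min, 37C; compounds titrated up to 46 uM; AC50 by Hill equation.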
ALOX12 inhib – blocks human 12-lipoxygenase activity. P18054. hit rate 0.12% among 150,000. Potency, µM (doses to about 57.1 µM), for the others: at the highest dose activity change, negative = inhibition, hits mostly inhibitors. purified 12-hLO, xylenol orange hydroperoxide absorbance; further: potency means the concentration at half of the fitted maximal effect; nearly all actives have a fitted effect of over 55% in size
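Purified human 12hLO (150 nM final) was preincubated with compounds for 15 min at room temperature in 25 mM Hepes pH 7.0, 0.01% Triton X-100, then reacted with 40 uM arachidonic acid for 30 min. Hydroperoxide was detected with ferrous iron/xylenol orange.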
IMPase Li cell – membrane-permeable IMPase blocker, potentiated with lithium | CHO-M1 cells, IP1 TR-FRET (IP-One), carbachol + lithium | Potency, µM (titrated, usually from 59.4 µM), inactives show top-dose activity, negative = IMPase inhibition, most hits filed as inhibitors | hit rate 0.35% among 210,000 | AID 1457;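 further: IP1 builds up when IMPase is blocked and the TR-FRET signal falls; potency means the concentration at half of the fitted maximal effect; plate controls were basal vehicle for no effect and high inhibitor control for full effect; nearly all actives have a fitted effect of over 50% in size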
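Concentration–response in CHO-M1 cells, lithium-potentiated; 30 min at 37C. IP1 detected by competitive TR-FRET after 10 min lysis at RT. Hill-fitted AC50.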
* = called active by the depositor; ? = inconclusive; · = no result given; [ ] = another dose, or the depositor's remark. Hits are enriched below; roughly 8.9% of the tested compounds scored in any of these assays. Unless noted, the call rests on the fitted dose curve; in most records, active means well fitted curve in the direction sought with a large enough effect; inconclusive means small, poorly fitted or top-dose-only effect, or another doubt; inactive means no such curve, though single readings can be large; an effect the other way counts as inactive or inconclusive. Unless noted, on the % scale 0 is the no-effect control and ±100 the full control effect.

SMILES | ALDH1A1 inh | HPGD block | NPSR antag | IMPase cell inh | ALOX12 inhib | IMPase Li cell
CS(=O)(=O)n1nc(-c2ccc(Cl)cc2)nc1N | 3% | · | -7% | · | · | -4%
COc1cc(C)c(NC(=S)Nc2ccc(Cl)c(Cl)c2)cc1OC | 8.9µM* | 16µM* | -13%[46.1 µM] | 7 | ? | 3%
O=C(c1ccc(S(=O)(=O)N2CCCC2)cc1)N1CCC(CN2C(=O)c3cccc4cccc(c34)C2=O)CC1 | · | · | 10µM* | · | · | ·
Nc1nn(-c2ccccc2)c(N)c1N=Nc1ccccc1F | -6% | 13µM* | -13% | · | -1% | 4%
Cc1cc(O)ccc1N/C=C(\C#N)c1nc2ccccc2o1 | -8% | ? | -2% | 2 | 1% | 15%
COc1cc(OC)c(C(=O)Nc2ccc(S(=O)(=O)Nc3ncccn3)cc2)cc1OC | 0% | ? | ? | 14 | -3% | 19%[38.3 µM]
Cc1nn(-c2nnc(NCc3ccccc3)nn2)c(C)c1Br | 28µM* | 14µM* | -6% | · | -18% | -4%
O=C(C1COc2ccccc2O1)N1CCCC1 (stereo unspecified) | ? | 13µM* | -3%[46.1 µM] | 0 | 3% | -7%[38.3 µM]
CC(C)OC(=O)C(=O)NNc1ccccc1 | -2% | -18% | 21% | -4 | -8% | 12%
CC(C)CNC(=O)CC(=O)N/N=C/c1ccc(Br)cc1 | 0.89µM* | 16µM* | ? | 11 | 1% | 7%[38.3 µM]
COc1ccccc1-c1n[nH]c(=S)n1-c1ccccc1 | ? | 32µM* | 11%[46.1 µM] | ? | 3% | 2µM*
Cc1ccc(C(=O)O/N=C2\CC3CCC2(C)C3(C)C)cc1 (stereo unspecified) | 13µM* | -5% | -18%[46.1 µM] | 2[0.0738 µM] | -3% | 0%
O=C(Nc1nnc(C2CC2)s1)c1cc2c(s1)CCCCCC2 | ? | ? | ? | 1 | -6% | 10µM*
Cc1ccccc1C(=O)Nc1nc(-c2cccnc2)cs1 | · | · | -13% | · | · | ·
CCn1c2ccccc2c2cc(NC(=O)COC(=O)c3cccc(S(=O)(=O)NC)c3)ccc21 | -4% | -7% | 24% | · | 2% | 4%
COc1ccc(NC(=O)C(=O)N2N=C3CCCCC3C2(O)C(F)(F)F)cc1 (stereo unspecified) | 2.8µM* | · | -20% | · | · | 12%
O=C(Oc1ccc(N(Cc2cccs2)C2=NS(=O)(=O)c3ccccc32)cc1)c1ccccc1 | ? | -25% | -22%[46.1 µM] | 4 | -1% | 7%[38.3 µM]
COc1cc(NC(=S)Nc2cccnc2)cc(OC)c1 | 32µM* | 28µM* | 1%[46.1 µM] | 10 | -21% | -7%
COc1ccc(C(CC(=O)NCC(OC)OC)NS(=O)(=O)c2ccc(Cl)cc2)cc1 (stereo unspecified) | 1% | · | -3% | · | · | -5%
CC1=C(C(=O)Nc2ccc(Cl)cc2)C(c2cccs2)n2nnnc2N1 (stereo unspecified) | 5µM* | -10% | -14%[46.1 µM] | -2 | -5% | -3%[38.3 µM]
O=C(NNC(=S)Nc1ccc(Cl)cc1)c1cccs1 | 11µM* | · | 15% | · | · | -2%
CCCNC(=O)COc1nc2ccccc2nc1N1CCOCC1 | 2% | -7% | -2% | · | 2% | 1%
CC(C)c1ccc(/C=C/C(=O)Nc2ccc(CN3CCOCC3)cc2)cc1 | ? | · | 25% | · | · | ·
CC(C)C(=O)N1CCN(c2ccc(NC(=O)c3ccc([N+](=O)[O-])o3)cc2)CC1 | ? | · | ? | · | · | 27%
N#C/C(=C/c1ccc(O)c([N+](=O)[O-])c1)C(=O)Nc1ccccc1 | ? | · | -45% | · | · | -4%
Cc1ccc(CSCC(=O)NCc2ccc3c(c2)OCO3)cc1 | · | · | -7%[7.67 µM] | · | · | ·
CCCc1c(C(=O)Nc2ccc(N3CCOCC3)cc2)cnn1-c1ccccc1 | 3.2µM* | · | 25% | · | · | ·

Screening data (PubChem)
